Experimental data: PubChem BioAssay (NCATS)
Records with an inconclusive call do not appear. Where a call stands in place of a potency, no number is given. Active and inactive are the calls of the source. The call rests on the fitted dose curve; in most records, active means well fitted inhibition curve with a large enough effect; inconclusive means small, poorly fitted or top-dose-only effect, or effect the other way; inactive means flat fitted curve, though single readings scatter.

molecular target: D(1A) dopamine receptor (Homo sapiens) (UniProt P21728); test: HTS Assay for Allosteric Agonists of the Human D1 Dopamine Receptor: Primary Screen for Antagonists (AID 488983); conditions: D1 receptor cell assay, antagonist mode, qHTS titration; series mostly up to 41.8 µM; further: nearly all actives have a fitted effect of over 65% in size
Sequence (P21728 whole entry, looked up): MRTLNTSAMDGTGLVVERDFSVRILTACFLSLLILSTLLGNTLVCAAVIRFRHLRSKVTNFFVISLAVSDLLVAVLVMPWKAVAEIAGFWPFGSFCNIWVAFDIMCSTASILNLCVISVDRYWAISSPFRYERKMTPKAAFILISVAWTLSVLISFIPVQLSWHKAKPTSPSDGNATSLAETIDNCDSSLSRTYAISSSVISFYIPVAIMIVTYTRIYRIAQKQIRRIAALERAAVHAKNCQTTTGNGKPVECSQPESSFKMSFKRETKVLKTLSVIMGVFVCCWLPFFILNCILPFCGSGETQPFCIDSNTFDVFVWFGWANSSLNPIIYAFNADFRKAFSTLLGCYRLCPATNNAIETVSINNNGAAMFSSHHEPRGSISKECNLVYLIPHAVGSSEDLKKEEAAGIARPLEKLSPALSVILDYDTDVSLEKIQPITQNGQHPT
Source text: Dopamine receptors (DARs) are involved in the etiology and/or therapy of a number of neuropsychiatric and endocrine disorders. For instance, all receptor-based antiparkinsonian drugs work via stimulating the […] DAR subtype whereas all FDA-approved antipsychotic agents are antagonists of this receptor. […] There are three different types of allosteric modulators that we are seeking, two of which will stimulate or augment receptor signaling, allosteric agonists and potentiators, while the third, allosteric antagonists, will attenuate receptor signaling. The present primary screening assay measures compound agonism by tracking calcium flux in a […], inducible Hek293 Trex D1 cell line.
Freshly passaged cells are plated in 1536 well black, clear bottom plates at a density of 4000 cells/well in 3 ul of complete media containing 1x tetracycline inducer. After an overnight incubation at 30 C in 5% CO2, cells are loaded with 2 ul of the no wash Calcium Assay Kit (ABD Bioquest) and incubated at room temperature for 30 to 90 minutes. A 10 cycle (1 second/cycle) baseline measurement is taken and then the FDSS online 1536 pintool delivers 23 nl of compound library (as well as dopamine controls) to the plate. The plate is measured for kinetically at 1 cycle/sec for 180 seconds and is considered to be the agonist portion of the assay (eg, compounds which activate a positive calcium response during this portion are flagged as potential agonists). Following the 180 second read, 1 ul of an EC80 of dopamine is delivered by an onboard pipette head. Measurements are taken kinetically for an additional 180 seconds.
Potency means the concentration at half of the fitted maximal effect.

**Q.** For `CN(C)c1ccc(/C=C2\C(=O)Nc3ccccc32)cc1`, which Potency is on record?
**A.** inactive

**Q.** With `CCN(CC)c1ncnc2c1ncn2[C@@H]1O[C@H](COP(=O)(O)OP(=O)(O)C(Br)(Br)P(=O)(O)O)[C@@H](O)[C@H]1O` as the compound, how does the Potency read?
**A.** inactive

**Q.** `C#CCN1C(C)=C(C(=O)OC)C(c2cccc([N+](=O)[O-])c2)C(C(=O)OCC)=C1C` (stereo not given) was tested. Which Potency did it give?
**A.** inactive

**Q.** How did the Potency turn out when `C[N+]1(C)CCC(OC(=O)C(c2ccccc2)c2ccccc2)CC1` was run?
**A.** inactive

**Q.** For `Nc1nc(Cl)nc2c1ncn2[C@@H]1O[C@H](CO)[C@@H](O)[C@H]1O`, which Potency is on record?
**A.** inactive

**Q.** With `N#C/C(=C\c1ccc(O)c(O)c1)C(=O)c1ccc(O)c(O)c1` as the compound, how does the Potency read?
**A.** inactive

**Q.** Which Potency does the source give for `OC[C@H]1O[C@@H](n2cnc3c(NC4CCCC4)ncnc32)[C@H](O)[C@@H]1O` here?
**A.** inactive

**Q.** How did the Potency turn out when `O=C1O/C(=C/Br)CCC1c1cccc2ccccc12` (stereo not given) was run?
**A.** inactive

**Q.** For `CN1C2CCC1CC(OC(=O)C(O)c1ccccc1)C2` (stereo not given), which Potency is on record?
**A.** inactive

**Q.** For `Oc1cc(O)cc(/C=C/c2ccc(O)c(O)c2)c1`, which Potency is on record?
**A.** inactive

**Q.** For `C[C@@H](NC(=O)/C(C#N)=C/c1ccc(O)c(O)c1)c1ccccc1`, which Potency is on record?
**A.** inactive

**Q.** Which Potency does the source give for `CC12C(=O)OC(=O)C1(C)C1CCC2O1` (stereo not given) here?
**A.** inactive

**Q.** Which Potency does the source give for `NC(=O)C1=CN(C2OC(COP(=O)(O)OP(=O)(O)OC[C@H]3O[C@@H](n4cnc5c(N)ncnc54)[C@H](OP(=O)(O)O)[C@@H]3O)C(O)C2O)C=CC1` (stereo not given in full) here?
**A.** inactive

**Q.** For `O=C(/C=C/c1ccc(O)c(O)c1)OCCc1ccccc1`, which Potency is on record?
**A.** inactive

**Q.** `N#C/C(=C\c1ccc(O)c(O)c1)C(=O)NCc1ccccc1` was tested. Which Potency did it give?
**A.** inactive

**Q.** With `CCNC(=O)[C@H]1O[C@@H](n2cnc3c(N)nc(NCCc4ccc(CCC(=O)O)cc4)nc32)[C@H](O)[C@@H]1O` as the compound, how does the Potency read?
**A.** inactive

**Q.** Which Potency does the source give for `C=C[C@@H]1CN2CC[C@@H]1C[C@H]2[C@H](O)c1ccnc2ccc(OC)cc12` here?
**A.** inactive

**Q.** For `COc1ccccc1N1CCN(CCCCNS(=O)(=O)c2cccc3c(N(C)C)cccc23)CC1`, which Potency is on record?
**A.** 2 µM (active)

**Q.** `Brc1c(Br)c(Br)c2n[nH]nc2c1Br` was tested. Which Potency did it give?
**A.** inactive

**Q.** `CN=c1nc(-c2ccccc2)n(-c2ccccc2)s1` was tested. Which Potency did it give?
**A.** 11.2 µM (active)

**Q.** Which Potency does the source give for `O=C(O)CC[C@@H](C(=O)O)N1C(=O)c2ccccc2C1=O` here?
**A.** inactive

**Q.** Which Potency does the source give for `COc1cccc(C(=O)NCCN2CCN(c3ccc(Cl)cc3)CC2)c1` here?
**A.** inactive

**Q.** `COc1cc(C(O)CO)ccc1OS(=O)(=O)O` (stereo not given) was tested. Which Potency did it give?
**A.** inactive

**Q.** `CN(C)CCCO[C@@H]1[C@H]2OC(C)(C)O[C@H]2O[C@@H]1[C@H](O)CO` was tested. Which Potency did it give?
**A.** inactive

**Q.** `O=C(O)CCCC[C@@H]1CCSS1` was tested. Which Potency did it give?
**A.** inactive

**Q.** `Cc1ccc(C(=O)O[C@H](C(=O)O)[C@@H](OC(=O)c2ccc(C)cc2)C(=O)O)cc1` (tested in a mixture with another compound) was tested. Which Potency did it give?
**A.** inactive

**Q.** `C=CC(C)=C[C@@]1(C)SC(=O)C(C)=C1O` was tested. Which Potency did it give?
**A.** inactive

**Q.** `CNC(=O)[C@H]1O[C@@H](n2cnc3c(NCc4ccc(N)cc4)ncnc32)[C@H](O)[C@@H]1O` was tested. Which Potency did it give?
**A.** inactive

**Q.** For `O=C(O)c1cc(=O)c2ccccc2[nH]1`, which Potency is on record?
**A.** inactive

**Q.** With `CCCCCCCCCCCCCCCCCCNC(=O)OCC(COP(=O)([O-])OCC[n+]1ccsc1)OC` (stereo not given) as the compound, how does the Potency read?
**A.** inactive

**Q.** How did the Potency turn out when `CC(C)NC[C@@H](O)c1ccc(O)c(O)c1` was run?
**A.** inactive

**Q.** `CO/S(=N\S(=O)(=O)c1ccc(Cl)cc1)c1ccc([N+](=O)[O-])cc1` (stereo not given) was tested. Which Potency did it give?
**A.** inactive

**Q.** How did the Potency turn out when `NC(=S)c1ccc[n+]([C@@H]2O[C@@H](COP(=O)([O-])OP(=O)(O)OC[C@H]3O[C@@H](n4cnc5c(N)ncnc54)[C@H](OP(=O)(O)O)[C@@H]3O)C(O)C2O)c1` (stereo not given in full) was run?
**A.** inactive

**Q.** How did the Potency turn out when `CCCN(CC1CC1)c1nc(C)nc(Nc2c(Cl)cc(Cl)cc2Cl)c1Cl` was run?
**A.** inactive

**Q.** Which Potency does the source give for `COc1ccccc1CNCCCCCCNCCCCCCCCNCCCCCCNCc1ccccc1OC` here?
**A.** inactive

**Q.** For `Nc1nc(Nc2ccccc2)nc2c1ncn2[C@@H]1O[C@H](CO)[C@@H](O)[C@H]1O`, which Potency is on record?
**A.** inactive

**Q.** For `CCCCCCCCCCCCCCCC(=O)NCC(COP(=O)([O-])OCC[N+](C)(C)C)OCC` (stereo not given), which Potency is on record?
**A.** 10 µM (active)

**Q.** Which Potency does the source give for `Cc1cc(NC2CCCCC2)nc(-n2nc(C)cc2C)n1` here?
**A.** inactive

**Q.** How did the Potency turn out when `COc1ccc(NC(=O)/C=C/c2ccc(Cl)cc2)cc1` was run?
**A.** inactive

**Q.** For `O=C(O)c1cc([N+](=O)[O-])ccc1NCCCc1ccccc1`, which Potency is on record?
**A.** inactive
